This note sets out measurements from PubChem BioAssay AID1117319 (Southern Research Institute, 2015).

Several values for one entry are separate records, joined by “and”; a condition that tells them apart may be missing. Equal entries are not always repeated. Out of some 260,000 compounds screened, about 1,500 (0.58%) were called active. Inconclusive results (about 5%) are left out. Only a sample is shown. Results with a measured potency or affinity are listed apart. Values without a mark were called inactive.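 How the source made its calls: active means inhibition above a set limit at one or more doses, reproduced on every date tested; inconclusive means results disagree between test dates, or hit never tested in dose response; inactive means the rest.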

The target of this assay is Virion infectivity factor (Human immunodeficiency virus type 1 group M subtype B (isolate BH10)) + Virion infectivity factor (Human immunodeficiency virus type 1 group M subtype B (isolate BRU/LAI)) + Virion infectivity factor (Human immunodeficiency virus type 1 group M subtype B (isolate PCV12)) + Virion infectivity factor (Human immunodeficiency virus type 1 group M subtype B (isolate HXB2)) + DNA dC->dU-editing enzyme APOBEC-3G (Homo sapiens) (UniProt P69720+P69721+P69722+P69723+Q9HC16). Briefly: HIV-1 Vif–A3G interaction blockers – biochemical, TR-FRET, GST-Vif 1-94, biotin-A3G peptide, dose response retest, primary screen (AID 1117319).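 Further: Vif residues 1-94 fused to GST binding biotinylated APOBEC3G peptide 110-148; 0% = full assay without inhibitor and 100% = GST in place of GST-Vif.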 Conditions: TR-FRET GST-Vif / biotin-A3G peptide binding; active compounds read high.
Regarding `CCOc1ccccc1NC(=O)CSc1n[nH]c(=O)n1-c1ccccc1`, the inhibition was -11.6%. With `COC(=O)CNc1ccc2c(c1)OCO2`, the inhibition is 26.3%. The value for `CCOC(=O)Nc1ccc2c(c1)OCO2` was -0.36%; that for `Cn1c(CNC(=O)CNC(=O)c2cccc(F)c2)cc(=O)n(C)c1=O` was 1.22%.

As for `O=C1CC(N2CCSCC2)C(=O)N1c1cccc(Cl)c1` (stereo unspecified), the inhibition was 2.84%. The value for `COc1ccc(/C=C2/C(=N)N3N=C(CC(=O)N4CCCC4)SC3=NC2=O)cc1` was -6.36%; that for `N=C1/C(=C/c2ccco2)C(=O)N=C2SC(CC(=O)N3CCCC3)=NN12` was 22.9%.

On to `COc1ccc(CNC(=O)COC(=O)c2[nH]c(C)c(C(C)=O)c2C)cc1OC`, for which the inhibition is 7.14%. The value for `CN(c1ccc(OCC(=O)NC2CCC(O)CC2)cc1)S(=O)(=O)c1ccc(Cl)cc1` (stereo unspecified) was -2.71%.

For the compound `O=c1cc(-c2ccccc2Cl)oc2cc(O)cc(O)c12`, the inhibition is -0.34%. In the case of `O=c1cc(-c2ccccc2F)oc2ccccc12` it was 17.5%. In the case of `O=c1[nH]c(=O)n(Cc2ccccc2)c2nc(-c3cccs3)n(CCO)c12` it was 0.78%; in that of `Cc1ccc(S(=O)(=O)Cn2nnnc2C(CC(C)C)N2CCN(C(=O)c3ccco3)CC2)cc1` (stereo unspecified), 28%. In the case of `Cc1ccc(S(=O)(=O)Cn2nnnc2C(CC(C)C)N2CCN(c3ccccc3)CC2)cc1` (stereo unspecified) it was -7.24%. Take `COC(=O)CSc1ncnc2scc(-c3ccccc3)c12`: the inhibition was 13.7%. As for `Cc1ccc2cccc(Oc3ncnc4scc(-c5ccccc5)c34)c2n1`, the inhibition is -1.8%. The value for `COc1cc(C)cc2c1OC(c1ccccc1)CC2=O` (stereo unspecified) was -0.37%; that for `COc1ccc(C2CC(=O)c3ccccc3O2)cc1` (stereo unspecified) was 18.3%; that for `O=c1c2cn[nH]c2[nH]c(=S)n1-c1ccccc1F` was -1.23%.

Take `CCC(C)NCCCOc1c(C)cc(C)cc1Br` (stereo unspecified): the inhibition was -1.93%. In the case of `CCC(CC)C(=O)N(CCc1ccc(OC)cc1)Cc1nc2ccccc2c(=O)[nH]1` it was -1.67%; in that of `COCC(=O)N(CCc1ccc(OC)cc1)Cc1nc2ccccc2c(=O)[nH]1`, 0.5%; in that of `O=C(CNC(=O)c1cccc(Cl)c1)NCC(c1cccs1)N1CCOCC1` (stereo unspecified), -8.67%. In the case of `Cc1nnc2ccc(-c3cccc(NS(C)(=O)=O)c3)nn12` it was 30.9%; in that of `Cc1cc(C)n2c(SCC(O)=C(C#N)c3nc4ccccc4[nH]3)nnc2n1`, -1.4%. In the case of `CCCn1c(SC/C(O)=C(\C#N)c2nc3ccccc3[nH]2)n[nH]c1=O`, the inhibition is 8.52%. The value for `O=C(Nc1ccccn1)C1CCN(S(=O)(=O)c2cccs2)CC1` was -2.3%. In the case of `O=C(Nc1ccc(Cl)cn1)C1CCN(S(=O)(=O)c2cccs2)CC1`, the inhibition is 2.8%. The value for `Cc1ccc(S(=O)(=O)NCC(=O)OC(C(=O)c2ccccc2)c2ccccc2)cc1` (stereo unspecified) was 17.9%. In the case of `CCCCN1C(=O)C(CC(=O)NCc2ccco2)CC(C(=O)N(CC)CC)=C1C` (stereo unspecified) it was -1.7%. The value for `Cn1cc(C(=O)N/N=C/c2ccc(Br)c([N+](=O)[O-])c2)c2ccccc21` was -0.7%.

`NC(=O)COC(=O)CNC(=O)c1ccc(Cl)cc1`: the inhibition is -2.39%. In the case of `Cc1cccc(C(=O)Nc2sc3c(c2C#N)CCCCC3)c1` it was -5.88%. The value for `Cc1ccc(C(=O)Nc2sc3c(c2C#N)CCCCC3)cc1C` was -3.7%.

As for `CC(C)(C)c1ccc(OCCC(=O)OCC(=O)Nc2ccc(N3CCOCC3)cc2)cc1`, the inhibition is -3.5%. The value for `O=Nc1c(O)ccc2cc(S(=O)(=O)O)ccc12` was 24.3%; that for `O=C(O)c1cc(S(=O)(=O)O)ccc1O` was 9.92%; that for `Nc1cc(S(=O)(=O)O)cc2ccc(S(=O)(=O)O)cc12` was 0.1%. The value for `O=P(c1ccccc1)(c1ccccc1)c1cc(S(=O)(=O)O)ccc1O` was 26.4%; that for `COc1ccc(C)cc1-n1c(C)cc(C=O)c1C` was -0.15%. As to `c1ccc(Cn2ncc3ccccc32)cc1`, the inhibition was 23.7%. The value for `Cc1cc([N+](=O)[O-])nn1CC(=O)N/N=C/c1ccccc1Br` was -3.16%; that for `Cc1ccnc(NS(=O)(=O)c2ccc(NC(=O)Cc3ccccc3)cc2)n1` was 4.16%; that for `COC(=O)c1cc(OC)c(OC)cc1NC(=O)Cc1cccs1` was 10.3%. The value for `Cc1nc2ccc(NC(=O)Cc3ccccc3F)cc2s1` was 13.4%. In the case of `O=C(Cc1cccs1)Nc1ccc(S(=O)(=O)Nc2ncccn2)cc1` it was 26.2%; in that of `Cc1nc2ccc(NC(=O)Cc3ccsc3)cc2s1`, -2.69%. For `Cc1cc(NC(=O)CCCC(=O)NCc2cccs2)no1`, the inhibition was 10.9%.

For the compound `Cc1cc(NS(=O)(=O)c2ccc(NC(=O)Cc3cccs3)cc2)no1`, the inhibition is -3.09%. For `COC(=O)c1ccc(C(=O)OC)c(NC(=O)CCC(=O)O)c1`, the inhibition was 17.1%. On to `COc1ccc(OC)c(-c2nc(C(N)=O)c3[nH]c(=O)n(-c4ccc(F)cc4)c3n2)c1`, for which the inhibition was -0.73%. In the case of `NNC(=O)c1nc(-c2cccc(-n3cccc3)c2)no1` it was 2.13%; in that of `CC(=O)Nc1ccc(C(=O)COC(=O)CCc2ccccc2)c(F)c1`, -7.82%. The value for `FC(F)(F)c1cnc(-n2cc[nH]c2=S)c(Cl)c1` was -3.85%. As for `CCCCN=C1NC(=O)C(CC(=O)NCCc2ccc(OC)cc2)S1` (stereo unspecified), the inhibition is 21.5%.

For the compound `CCOc1ncccc1C(=O)NCCN1C(=O)S/C(=C/c2cccs2)C1=O`, the inhibition is 17.3%. In the case of `Cc1nc(Nc2ccccc2)c2oc3ccc(Cl)cc3c2n1` it was -10.6%; in that of `Cc1ccc(NC(=O)c2cc(-c3ccc(C)o3)nc3ccccc23)cc1`, 20.7%. The value for `Cc1ccc(-c2cc(C(=O)Nc3ccccc3C)c3ccccc3n2)o1` was 0.87%. The value for `CCc1c(C(=O)OC)nnc2cc(C)nn12` was -2.39%. `COc1ccc(SCC(=O)Nc2ccc(N3CCN(C)CC3)c(F)c2)cc1`: the inhibition is -1.67%. The value for `CC(=O)c1c(C)[nH]c(C(=O)OCC(=O)NCC(C)C)c1C` was -6.38%; that for `CNC(=O)COC(=O)c1[nH]c(C)c(C(C)=O)c1C` was 1.68%.

With `CCOC(=O)c1c(C)[nH]c(C(=O)OCC(=O)N2CCN(S(=O)(=O)c3ccc(C)cc3C)CC2)c1C`, the inhibition was -6.76%.

On to `Cc1[nH]ccc(=O)c1Oc1ncc(C(F)(F)F)cc1Cl`, for which the inhibition is -2.35%.

As for `Cc1ccc(-c2nn(Cc3ccccc3)cc2/C=C/C(=O)O)cc1C`, the inhibition was -3.26%. Consider `COc1ccc(OC)c(C(c2nnnn2C2CCCC2)N2CCN(c3ccccc3F)CC2)c1` (stereo unspecified), for which the inhibition is -6.38% and 2.54%.

`COc1ccc(C)cc1NC(=O)C(C)N(c1ccc(C)cc1)S(C)(=O)=O` (stereo unspecified): the inhibition is -0.78%. The value for `CCC(CC)C(=O)N1CC(=O)Nc2ccc(F)cc2C1c1ccccc1` (stereo unspecified) was -0.74%; that for `COc1cc(/C=C2\SC(=N)N(c3ccc4c(c3)OCO4)C2=O)cc(OC)c1O` was 2.68%; that for `CC(/C=C1\SC(=S)N(CC(=O)N2CCN(c3ccccc3)CC2)C1=O)=C\c1ccccc1` was 25.6%.

Turning to `N=C1S/C(=C\c2cccc3ccccc23)C(=O)N1c1ccc(F)cc1`, the inhibition was -3.83%. In the case of `COc1ccc(CCN2C(=O)/C(=C\c3ccco3)SC2=S)cc1OC` it was 0.31%; in that of `COc1cccc(/C=C2\SC(=S)N(c3cccnc3)C2=O)c1OC`, -3.12%. In the case of `Cc1ccc(N2C(=O)/C(=C/c3ccco3)SC2=S)cc1` it was -7.25%.

For the compound `O=C1/C(=C\c2ccc(O)cc2)SC(=S)N1c1cccnc1`, the inhibition is 1.44%.

As for `O=C(O)CN1C(=O)/C(=C\C(Br)=C\c2ccccc2)SC1=S`, the inhibition was 8.8%. In the case of `C[C@H](O)[C@@H]1C(=O)N2CCc3ccc(N4CCOCC4)cc3[C@@H]2C[C@@H]1N(C)S(=O)(=O)c1ccccc1` it was -8.52%; in that of `CN1C(=O)C(N=Nc2ccccc2C(=O)O)N(C)C1=S` (stereo unspecified), 30.3%; in that of `Cc1ccc(SCC(=O)N(C)CC(=O)Nc2cccc(F)c2)cc1`, 0.72%. In the case of `COc1cccc(-n2c(SC)nnc2-c2cnccn2)c1` it was -0.18%; in that of `CCN(CC(=O)Nc1cc(Cl)ccc1C)C(=O)c1ccc2c(=O)n3c(nc2c1)CCC3`, 2.7%. In the case of `CN(C)Cc1cn(CCC(=O)O)c2ccccc12` it was -3.96%; in that of `O=C1OC/C(=C(/O)c2ccc(Cl)cc2)C1=O`, -8.18%; in that of `Cc1ccc(/C=C2\SC(=S)N(Cc3ccccc3)C2=O)o1`, 29.5%.

Regarding `O=C(O)c1ccc(/C=C2/SC(=S)N(Cc3ccccc3)C2=O)cc1`, the inhibition was -0.52%. Turning to `Cc1ccc(/C=C2\SC(=S)N(c3cccnc3)C2=O)cc1`, the inhibition was 21.1%. In the case of `O=C1/C(=C/c2cccnc2)SC(=S)N1c1ccccc1` it was 8.11%; in that of `O=C1/C(=C/c2cccs2)SC(=S)N1c1ccccc1`, -6.53%.

`Cc1cccc(N2C(=O)/C(=C/c3cccnc3)SC2=S)c1`: the inhibition was -1.54%. In the case of `Cc1nn(C)c(C(=O)NNC(=S)Nc2ccc(F)cc2)c1[N+](=O)[O-]`, the inhibition is -3.65%. For `CCn1cnc2cc(NC(=O)c3ccc(C)cc3)ccc21`, the inhibition is -2%. The value for `COCCn1c(SCC(=O)N2CCCc3ccccc32)nc2cccnc21` was -1.26%; that for `C/C(=N\S(=O)(=O)c1ccc(C)cc1)NC(=S)Nc1ccccc1` was -0.88%; that for `Cc1ccsc1C(=O)OCC(=O)Nc1cccc(S(=O)(=O)N2CCOCC2)c1` was 2.2%. In the case of `Cc1cc(C(=O)OC(C)C(=O)NC2CCCCC2C)c2ccccc2n1` (stereo unspecified) it was -2.6%.
